Source: PubChem BioAssay
Only some compounds are listed: those with a hit (about 9% of all), similar ones and a draw of the others.
HPGD inh: qHTS Assay for Inhibitors of HPGD (15-Hydroxyprostaglandin Dehydrogenase) | AID 894, 2007 | purified HPGD, NADH fluorescence kinetic, PGE2 substrate | Potency, µM, for the others: at the top dose activity change, negative = inhibition, hits mostly inhibitors | 4.3% of 150,000 active; active = well fitted inhibition curve with a large enough effect, not every such curve was filed as active; inconclusive = small, poorly fitted or top-dose-only effect, or another doubt; inactive = no such curve, though single readings can be large or run the other way; note: % is set by controls: 0 for no effect and ±100 for the full control effect
Target sequence (P15428 whole entry, looked up): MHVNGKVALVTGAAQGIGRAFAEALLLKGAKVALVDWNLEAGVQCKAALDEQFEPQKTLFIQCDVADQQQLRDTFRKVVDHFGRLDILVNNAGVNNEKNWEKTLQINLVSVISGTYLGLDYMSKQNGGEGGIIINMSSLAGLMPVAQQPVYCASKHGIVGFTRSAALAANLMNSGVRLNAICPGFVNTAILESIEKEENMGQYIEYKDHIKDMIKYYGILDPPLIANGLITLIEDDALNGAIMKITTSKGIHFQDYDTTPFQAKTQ
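20 nM HPGD preincubated 15 min at room temperature with compound in 50 mM Tris-HCl pH 8, 0.01% Tween 20. Started with 1 mM NAD+ and 30 uM prostaglandin E2; NADH fluorescence (360/450 nm) read 5 times over 30-s intervals, last minus first.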
KinaseGlo FLuc: Counterscreen for Luciferase (Kinase-Glo TM) Inhibition | Potency, µM (titrated, usually from 38.3 µM), for the others: at the highest dose activity change, negative = inhibition, actives largely listed as inhibitors | Luciferin 4-monooxygenase (Photuris pensylvanica), Q27757 | 0.28% of 200,000 active | Kinase-Glo luciferase, ATP luminescence, 8 min | AID 1379, 2008; note: % is set by controls: 0 for no effect and ±100 for the full control effect; nearly all actives have a fitted effect of over 60% in size
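Luminescence was the read-out, taken after 8-minute incubation at ambient temperature. Luciferase turned over luciferin with 10 uM ATP in imidazole pH 7.2 buffer containing KCl, MgCl2, Tween 20 and BSA.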
ALDH1A1 inh: qHTS Assay for Inhibitors of Aldehyde Dehydrogenase 1 (ALDH1A1) | Purified ALDH1A1, NADH fluorescence, propionaldehyde substrate | 7.3% of 220,000 active | Aldehyde dehydrogenase 1A1 (Homo sapiens), P00352 | Potency, µM (highest dose often 75.3 µM), for the others: at the highest dose activity, negative = inhibition, actives largely listed as inhibitors; active = well fitted inhibition curve with a large enough effect, not every such curve was filed as active; inconclusive = small, poorly fitted or top-dose-only effect, or another doubt; inactive = no such curve, though single readings can be large or run the other way;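 note: plate controls were no enzyme wells and a reference inhibitor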
HTT aggregate: qHTS Multiplex Assay to Identify Dual Action Probes in a Cell Model of Huntington: Aggregate Formation (GFP). PC12 HttQ103-GFP aggregates, Acumen cytometry, 40 h. Potency, µM (doses to about 46.1 µM), for the others: at the top dose activity change, negative = inhibition, actives largely listed as inhibitors. 1.1% of 220,000 active. AID 1688, 2009; note: % is set by controls: 0 for no effect and ±100 for the full control effect; nearly all actives have a fitted effect of over 60% in size
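Compounds (qHTS titration) were added to PC12 cells expressing an ecdysone-driven HTT exon 1 Q103–GFP fusion after induction with 100 nM tebufenozide. Aggregate formation was measured as GFP objects in cell lysates.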
HTT cytoprotect: qHTS Multiplex Assay to Identify Dual Action Probes in a Cell Model of Huntington: Cytoprotection (ATP); 0.14% of 230,000 active; PC12 HTT-Q103 induced, cytoprotection, ATP luminescence, 40 h; AID 1471, 2008; Potency, µM (top dose mostly 56.4 µM), for inactives: cytoprotection (ATP increase), usual class: activators; note: % of control where 0% means no effect; nearly all actives have a fitted effect of over 45% in size
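Compounds added alongside 100 nM tebufenozide, which induces toxic Q103 huntingtin exon 1-GFP in stable PC12 cells; surviving cells quantified by luminescent ATP measurement. Medium: phenol red-free DMEM, 5% equine and 5% calf serum.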
Lamin A splicing: qHTS Assay for Modulators of Lamin A Splicing | HeLa LMNA splicing GFP/RFP minigene ratio, 48 h | Potency, µM (series often up to 46.1 µM), inactives show top-dose ratio change, negative = inhibition, most hits filed as inhibitors | 0.01% of 200,000 active | AID 1487, 2009; active = well fitted inhibition curve with a large enough effect in the signal ratio, with a control signal flat, not every such curve was filed as active; inconclusive = small, poorly fitted or top-dose-only effect, or effect the other way, or a change in a side signal; the % refers to the signal ratio; note: % is set by controls: 0 for no effect and ±100 for the full control effect
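Read-out is the ratio of GFP to DsRed2 object intensity, acquired by 488 nm laser-scanning cytometry on HeLa lamin A-EGFP minigene reporter cells. Compound incubation 48 hrs at 37 °C in Opti-MEM with 2% FBS; DMSO 0.5% final.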
Numbers without * were called inactive; ? = inconclusive; nt = not tested or not shown; [ ] = another dose, or the depositor's remark. Unless noted, calls come from the whole dose curve; as a rule, active = well fitted curve in the direction sought with a large enough effect; inconclusive = small, poorly fitted or top-dose-only effect, or another doubt; inactive = no such curve, though single readings can be large; an effect the other way counts as inactive or inconclusive. Potency is the fitted concentration of half-maximal effect.

SMILES	HPGD inh	KinaseGlo FLuc	ALDH1A1 inh	HTT aggregate	HTT cytoprotect	Lamin A splicing
CCS(=O)(=O)c1c([N+](=O)[O-])ncn1C	-9%	3%	-2%	3.5µM*	nt	?
Cc1ccc(CNC(=O)C2CC(=O)N(CCC(C)C)C2)cc1 (stereo not given)	nt	4%	9%	-31%	-10%	nt
COc1ccc(-n2nc3c(c2NC(=O)C2CC2)CS(=O)C3)cc1 (stereo not given)	-4%	0%	-3%	5%	-1%	4%
Cc1oc2cc(O)cc(O)c2c(=O)c1-c1ccc2c(c1)OCCCO2	-29%	-4%	16µM*	-19%	-36%	?
CC1CCCN(C(=O)c2ccc3c(=O)n(Cc4ccc5c(c4)OCO5)c(=S)[nH]c3c2)C1 (stereo not given)	5µM*	0%	10µM*	-19%	-28%	?
Cc1cc(C2N=C(N)Nc3nc4ccccc4n32)c(C)n1-c1ccccc1Cl (stereo not given)	-12%	-7%	1.1µM*	?	11%	6%
COc1ccc(NC(=O)N2CCC3(CC2)CCN(S(=O)(=O)c2ccccc2)CC3)cc1	-2%	-1%	2%	nt	26%	nt
O=C(COC(=O)Cc1ccsc1)NCc1ccccc1	-4%	5%	5%	30%	18%[1.9 µM]	-11%
O=C(CO/N=C/c1ccccc1O)N1CCc2ccccc21	-8%	1%	10µM*	4%	9%[10 µM]	-3%
CCn1c(=O)c([N+](=O)[O-])c(NCCN(C)C)c2ccccc21	nt	0%	11µM*	-15%[9.22 µM]	-27%[10 µM]	nt
COc1cccc(/C=N/n2nnc3c(cnn3-c3ccccc3)c2=O)c1	?	-3%	0.89µM*	3%	-21%	-2%
Cc1cc(C)nc(SCNC(=O)c2ccccc2)n1	14µM*	1%	-8%	-15%	-15%[10 µM]	-3%
c1ccc(CCNc2ncnc3ccccc23)cc1	nt	-5%	10%	1.8µM*	-122%	?
O=c1c2ccccc2nnn1CSc1nnc2sc3ccccc3n12	-25%	-27%	13µM*	8%	1%[1.9 µM]	12%
COc1ccc(OC)c(/C=N/NC(=O)c2[nH]nc3c2CCc2ccccc2-3)c1	?	3%	?	-1%	-18%[10 µM]	-14%
CC1=C(C#N)C(c2cccnc2)C2=C(N1)c1ccccc1C2=O (stereo not given)	nt	0%	-1%	?	-15%	-2%[46 µM]
COc1ccc(-n2nc(C(=O)N3CCCCC3)c3ccccc3c2=O)cc1	-5%	-1%	7%	2.8µM*	10%	-3%
O=C(/C=C/c1ccccc1Cl)Nc1ccccc1	nt	nt	nt	-23%[9.22 µM]	16%[10 µM]	nt
Cc1sc(/N=C/c2c(O)ccc3ccccc23)c(C#N)c1C	-12%	17%	2%	11%	-7%	-3%
COc1cccc(/C=N/Nc2ccc(S(=O)(=O)O)cc2)c1O	32µM*	?	10µM*	0%	-12%	3%
CCOC(=O)N1CCN(CC(=O)N2c3ccccc3CCc3ccccc32)CC1	nt	0%	-3%	19%	nt	-11%[46 µM]
CCn1c(Cc2ccccc2)nnc1SCC(=O)Nc1nc(C)c(C)s1	-10%	-1%	11%	-2%	-8%	3%
FC(F)(F)c1cnc(-c2cnc(-c3ccccn3)nc2)c(Cl)c1	nt	-19%	-4%	16%	-163%	6%[46 µM]
Cc1ccc(C)c(NC(=O)COc2cccc3c2CCN(Cc2ccccc2)C3=O)c1	-6%	3%	-9%	-5%	-8%[10 µM]	?
NNC(=O)CSc1nc(-c2ccccc2)nc2c1CCCC2	nt	5%	2µM*	17%	-44%	-4%[46 µM]
